Assay results reported in PubChem BioAssay (Tox21).
Results filed as inconclusive are left out. The source made the active and inactive calls. Calls come from the whole dose curve; as a rule, active = well fitted activation curve with a large enough effect in the repeat runs; inconclusive = weak or mixed curves, or effect the other way; inactive = no such curve, though single readings can be large or run the other way.

Assay: qHTS assay to identify small molecule agonists of the estrogen related receptor signaling pathway with the pleiotropic PPARgamma coactivator (PGC) from Tox21 10K library (AID 1224842); note: nearly all actives have a fitted effect of over 15% in size
Details: PGC/ERR reporter cell line, luciferase ONE-Glo, 18 h; series mostly up to 92.4 µM; activation: at the top concentration
Excerpt: National Center for Advancing Translational Sciences [NCATS] NIH Chemical Genomics Center [NCGC] U.S. Environmental Protection Agency [EPA] National Institutes of Environmental Health Sciences [NIEHS] National Toxicology Program [NTP] Assay overview: Estrogen related receptors (ERRs), the first orphan nuclear receptors discovered, play an important role in the control of cellular energy metabolism. ERRs are required for high-energy production in response to the environmental challenges. The pleiotropic PPARgamma coactivator (PGC) is a major partner of ERR and a key regulator in energy homeostasis. Together they have been implicated in the etiology of metabolic disorders such as Type 2 diabetes and metabolic syndrome. ERR-alpha was also identified as an adverse marker for breast cancer progression; ERR-alpha-positive tumors have a poor prognosis. To screen and to identify environmental compounds that perturb the PGC/ERR signaling pathways could provide valuable information for potential therapeutic or preventive measures in the treatment of metabolic disease. For identifying PGC/ERR agonists, PGC/ERR cell line (provided by NTP) has been used to screen Tox21 10K library.
Assay Protocol Summary: The PGC/ERR cells were dispensed at 2,000 cells/5 ul/well in 1536-well white plates using a Multidrop dispenser. After the assay plates were incubated at a 37 C/5% CO2 incubator for 6 hours, 23 nL of compounds dissolved in DMSO, positive and negative controls or DMSO only was transferred to the assay plate by a pin tool. The plates were incubated at 37 C for 18 hours. 4 ul/well of One-Glo reagent was added into the assay plates using a Flying Reagent Dispenser. After 30-minute incubation at room temperature, the luminescence intensity in the plates was measured using a ViewLux plate reader.
% is set by controls: 0 for no effect and ±100 for the full control effect; potency is the fitted concentration of half-maximal effect.

| Compound | activation | Potency |
| --- | --- | --- |
| O=C1CCN(c2ccccc2)N1 | 6.35% (inactive) |  |
| CCCCc1ccc2nc(NC(=O)OC)[nH]c2c1 |  | 3.76 µM (active) |
| FC(F)(F)c1ccccc1 | -0.0239% (inactive) |  |
| CCCCNCCCC | 5.29% (inactive) |  |
| CCOc1ccc2nc(N)sc2c1 |  | 27.1 µM (active) |
| CO[Si](C)(C)OC | 0.98% (inactive) |  |
| O=C(CCCl)NCc1ccccc1 | 3.62% [at 42.5 µM] (inactive) |  |
| CC(=O)OC1C2(C)CCC(C2)C1(C)C (stereo not given) | 0.0325% (inactive) |  |
| NCCC(O)(P(=O)(O)O)P(=O)(O)O | 2.51% [at 42.5 µM] (inactive) |  |
| COc1ccccc1N1CCN(CCCNc2cc(=O)n(C)c(=O)n2C)CC1 | -1.31% [at 42.5 µM] (inactive) |  |
| CCCCCCCCCC/C=C/C#N | -0.0381% (inactive) |  |
| CC(C)(C)c1ccc(OC(=O)c2ccccc2O)cc1 |  | 10.9 µM (active) |
| Cc1ccc([N+](=O)[O-])cc1Cl | 1.34% (inactive) |  |
| CCOC(=O)c1cc(=O)c2c(OCC(COc3cccc4oc(C(=O)OCC)cc(=O)c34)OC(=O)[C@@H](N)CCCCN)cccc2o1 | 0.996% [at 42.5 µM] (inactive) |  |
| CCc1cc(Cl)c(OC)c(C(=O)NC[C@@H]2CCCN2CC)c1O | 2.25% [at 42.5 µM] (inactive) |  |
| CCCCCCCCCCCCCCCCOP(=O)([O-])OCC[N+](C)(C)C | 7.32% [at 42.5 µM] (inactive) |  |
| Cc1cccc(C)c1NC(=O)CN1CCCCCC1 | -2.63% [at 42.5 µM] (inactive) |  |
| O=C1N(c2ccccc2)c2ccccc2C1(Cc1ccncc1)Cc1ccncc1 | -6.65% [at 42.5 µM] (inactive) |  |
| Cc1nc(-c2ccccn2)ncc1C(=O)Nn1cc(C)c2cc(F)ccc21 | -27.9% (inactive) |  |
| Cn1cnc2c(F)c(Nc3ccc(Br)cc3Cl)c(C(=O)NOCCO)cc21 | -2.12% [at 42.5 µM] (inactive) |  |

| Compound | activation | Potency |
| --- | --- | --- |
| Clc1cccc(-c2cc(Cl)cc(Cl)c2)c1 | 1.43% (inactive) |  |
| O=C(CC(=O)C(F)(F)F)c1ccccc1 |  | 6.2 µM (active) |
| CCCc1c2oc(C(=O)O)cc(=O)c2cc2c(=O)cc(C(=O)O)n(CC)c12 | 2.6% [at 42.5 µM] (inactive) |  |
| Cc1ncc(CO)c(CN)c1O | -0.0785% [at 42.5 µM] (inactive) |  |
| O=c1[nH]cnc2c1ncn2[C@@H]1O[C@H](CO)[C@@H](O)[C@H]1O | 0.681% [at 42.5 µM] (inactive) |  |
| COc1cc(C)ccc1C(C)C | 0.676% (inactive) |  |
| CCCCCCCCCC#N | -3.45% (inactive) |  |
| CC1=C2[C@H](/C=C(\C)C(=O)O)CC[C@@H](C)[C@H]2CC1 | 1.7% (inactive) |  |
| CCCCCCCCCCCCOCCOS(=O)(=O)O | 0.318% (inactive) |  |
| CC(CNC1CCCCC1)OC(=O)c1ccccc1 (stereo not given) | -2.47% [at 42.5 µM] (inactive) |  |
| O=C(O)CN(CCN(CC(=O)O)CC(=O)O)CCN(CC(=O)O)CC(=O)O | 0.186% [at 19 µM] (inactive) |  |
| CC(C)C1=CC2=CC[C@@H]3[C@](C)(CCC[C@@]3(C)C(=O)O)[C@H]2CC1 | -8.89% (inactive) |  |
| COC(=O)c1ccc2cc(C(=O)OC)ccc2c1 |  | 4.44 µM (active) |
| CCN(CC)CC1CCCCN1CC(=O)N1c2ccccc2C(=O)Nc2cccnc21 (stereo not given) | 0.341% [at 42.5 µM] (inactive) |  |
| OCc1c2ccccc2cc2ccccc12 | -5.56% (inactive) |  |
| Cc1ccc(C)c(N)c1 | 1.15% (inactive) |  |
| O=C1CCC(C2CCCCC2)CC1 | -3.23% (inactive) |  |
| CC1=C(CC(=O)O)c2cc(F)ccc2/C1=C\c1ccc(S(C)(=O)=O)cc1 | -1.02% [at 42.5 µM] (inactive) |  |
| NC(Cc1ccc(F)cc1)C(=O)O (stereo not given) | 1.4% [at 8.39 µM] (inactive) |  |
| CCOc1ccc(NC(N)=O)cc1 | 0.309% (inactive) |  |
